# About 410 targets per protein were measured; listed, in parts, are those with the strongest signals and a random draw of the rest.
# What was measured:
# Test in all cases: glycan array binding signal (z-score within array); higher = stronger binding
# Settings in all cases: glycan notation: IUPAC condensed, linker removed
# [1] = target: Neu5Ac(a2-3)Gal(b1-3)GlcNAc(b1-3)Gal(b1-4)GlcNAc
# How it was run: (§1)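 Glycan array binding is given as a within-array Z-score, which can be read as non-binding when negative. The arrays, 3228 of them, came from the Consortium for Functional Glycomics database and were retained only where the protein sequence was available. Z-scores were averaged across arrays of the same protein sequence at different concentrations or buffers and across linkers.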
# [2] = target: Neu5Ac(a2-3)Gal(b1-3)[Neu5Ac(a2-6)]GalNAc
# How it was run: as §1
# [3] = target: Neu5Ac(a2-3)Gal(b1-4)GlcNAc(b1-3)Gal
# How it was run: as §1
# [4] = target: Neu5Ac(a2-3)[GalNAc(b1-4)]Gal(b1-4)Glc
# How it was run: as §1
# [5] = target: Neu5Ac(a2-8)Neu5Ac(a2-8)Neu5Ac(a2-3)Gal(b1-4)Glc
# How it was run: as §1
# [6] = target: Neu5Gc(a2-6)GalNAc
# How it was run: as §1
# [7] = target: Fuc(a1-2)Gal(b1-4)GlcNAc
# How it was run: as §1
# [8] = target: Fuc(a1-2)Gal(b1-4)GlcNAc(b1-2)[Fuc(a1-2)Gal(b1-4)GlcNAc(b1-4)]Man(a1-3)[Fuc(a1-2)Gal(b1-4)GlcNAc(b1-2)Man(a1-6)]Man(b1-4)GlcNAc(b1-4)GlcNAc
# How it was run: as §1
# [9] = target: Fuc(a1-2)[Gal(a1-3)]Gal(b1-4)[Fuc(a1-3)]Glc
# How it was run: as §1
# [10] = target: Fuc(a1-2)[GalNAc(a1-3)]Gal(b1-3)GlcNAc(b1-2)Man(a1-3)[Fuc(a1-2)[GalNAc(a1-3)]Gal(b1-3)GlcNAc(b1-2)Man(a1-6)]Man(b1-4)GlcNAc(b1-4)GlcNAc
# How it was run: as §1
# [11] = target: Fuc(a1-3)[Gal(b1-4)]GlcNAc
# How it was run: as §1
# [12] = target: Fuc(a1-3)[Gal(b1-4)]GlcNAc(b1-3)Gal(b1-3)[Fuc(a1-4)]GlcNAc
# How it was run: as §1
# [13] = target: Gal(a1-3)[Gal(a1-4)]Gal(b1-4)GlcNAc
# How it was run: as §1
# [14] = target: Gal(a1-6)Glc
# How it was run: as §1
# [15] = target: Gal(b1-3)GlcNAc(b1-2)[Gal(b1-3)GlcNAc(b1-6)]Man(a1-6)[Gal(b1-3)GlcNAc(b1-2)Man(a1-3)]Man(b1-4)GlcNAc(b1-4)GlcNAc
# How it was run: as §1
# [16] = target: Gal(b1-4)GlcNAc(b1-2)[Gal(b1-4)GlcNAc(b1-6)]Man(a1-6)[Gal(b1-4)GlcNAc(b1-2)Man(a1-3)]Man(b1-4)GlcNAc(b1-4)GlcNAc
# How it was run: as §1
# [17] = target: Gal(b1-4)GlcNAc(b1-3)Gal(b1-4)Glc
# How it was run: as §1
# [18] = target: Gal(b1-4)GlcNAc(b1-3)Gal(b1-4)[Fuc(a1-3)]GlcNAc(b1-3)Gal(b1-4)[Fuc(a1-3)]GlcNAc
# How it was run: as §1
# [19] = target: Gal3S(b1-4)GlcNAc
# How it was run: as §1
# [20] = target: Gal3S(b1-4)[Fuc(a1-3)]Glc6S
# How it was run: as §1
# [21] = target: GalNAc(b1-3)Gal
# How it was run: as §1
# [22] = target: GalNAc(b1-3)Gal(a1-4)Gal(b1-4)GlcNAc(b1-3)Gal(b1-4)Glc
# How it was run: as §1
# [23] = target: GlcNAc(a1-4)Gal(b1-4)GlcNAc(b1-3)Gal(b1-4)GlcNAc(b1-3)Gal(b1-4)GlcNAc
# How it was run: as §1
# [24] = target: GlcNAc(b1-2)Man(a1-3)[GlcNAc(b1-2)Man(a1-6)]Man(b1-4)GlcNAc(b1-4)GlcNAc
# How it was run: as §1
# [25] = target: GlcNAc(b1-2)[GlcNAc(b1-4)]Man(a1-3)[GlcNAc(b1-4)][GlcNAc(b1-2)[GlcNAc(b1-6)]Man(a1-6)]Man(b1-4)GlcNAc(b1-4)GlcNAc
# How it was run: as §1
# [26] = target: GlcNAc(b1-3)Gal(b1-4)GlcNAc(b1-3)Gal(b1-4)GlcNAc
# How it was run: as §1
# [27] = target: Kdn(a2-3)Gal(b1-3)GalNAc
# How it was run: as §1
# [28] = target: Kdn(a2-3)Gal(b1-4)GlcNAc
# How it was run: as §1
# [29] = target: Man(a1-2)Man(a1-2)Man(a1-3)Man
# How it was run: as §1
# [30] = target: Man(a1-2)Man(a1-2)Man(a1-6)[Man(a1-3)]Man
# How it was run: as §1
# [31] = target: Man(a1-2)Man(a1-3)[Man(a1-2)Man(a1-6)]Man
# How it was run: as §1
# [32] = target: Man(a1-2)Man(a1-3)[Man(a1-2)Man(a1-6)]Man(a1-6)[Man(a1-2)Man(a1-2)Man(a1-3)]Man
# How it was run: as §1
# [33] = target: Man(a1-2)Man(a1-3)[Man(a1-2)Man(a1-6)]Man(a1-6)[Man(a1-2)Man(a1-2)Man(a1-3)]Man(b1-4)GlcNAc(b1-4)GlcNAc
# How it was run: as §1
# [34] = target: Man(a1-2)Man(a1-3)[Man(a1-6)]Man(a1-6)[Man(a1-2)Man(a1-3)]Man(b1-4)GlcNAc(b1-4)GlcNAc
# How it was run: as §1
# [35] = target: Man(a1-2)Man(a1-6)[Man(a1-3)]Man(a1-6)[Man(a1-2)Man(a1-2)Man(a1-3)]Man
# How it was run: as §1
# [36] = target: Man(a1-2)Man(a1-6)[Man(a1-3)]Man(a1-6)[Man(a1-2)Man(a1-2)Man(a1-3)]Man(b1-4)GlcNAc(b1-4)GlcNAc
# How it was run: as §1
# [37] = target: Man(a1-3)[Man(a1-6)]Man(a1-6)[Man(a1-2)Man(a1-3)]Man(b1-4)GlcNAc(b1-4)GlcNAc
# How it was run: as §1
# [38] = target: Man(a1-3)[Man(a1-6)]Man(b1-4)GlcNAc(b1-4)GlcNAc
# How it was run: as §1
# [39] = target: Neu5Ac(a2-3)Gal(b1-3)[Fuc(a1-4)]GlcNAc(b1-3)Gal(b1-3)[Fuc(a1-4)]GlcNAc
# How it was run: as §1
# [40] = target: Neu5Ac(a2-3)Gal(b1-4)GlcNAc(b1-6)[Gal(b1-3)]GalNAc
# How it was run: as §1
# [41] = target: Neu5Ac(a2-6)Gal(b1-4)GlcNAc(b1-2)Man(a1-3)[GlcNAc(b1-2)Man(b1-4)GlcNAc(b1-2)Man(a1-6)]Man(b1-4)GlcNAc(b1-4)GlcNAc
# How it was run: as §1
# [42] = target: Neu5Ac(a2-6)GlcNAc(b1-4)GlcNAc(b1-4)GlcNAc
# How it was run: as §1
# [43] = target: Neu5Ac(a2-8)Neu5Ac(a2-3)Gal(b1-3)GalNAc(b1-4)[Neu5Ac(a2-8)Neu5Ac(a2-3)]Gal(b1-4)Glc
# How it was run: as §1
# [44] = target: Neu5Ac(a2-8)Neu5Ac(a2-8)Neu5Ac(a2-8)Neu5Ac(a2-3)[GalNAc(b1-4)]Gal(b1-4)Glc
# How it was run: as §1
# [45] = target: Neu5Ac(b2-6)GalNAc
# How it was run: as §1
# [46] = target: Neu5Gc(a2-3)Gal(b1-3)[Fuc(a1-4)]GlcNAc
# How it was run: as §1
# [47] = target: Neu5Gc(a2-3)Gal(b1-4)Glc
# How it was run: as §1
binder,measurement,setting,value
"BC2L-A (Burkholderia cenocepacia), Q1BKJ8_BURCA (protein) ADSQTSSNRAGEFSIPPNTDFRAIFFANAAEQQHIKLFIGDSQEPAAYHKLTTRDGPREATLNSGNGKIRFEVSVNGKPSATDARLAPINGKKSDGSPFTVNFGIVVSEDGHDSDYNDGIVVLQWPIG",glycan array binding signal (z-score),[1],-0.218
same,glycan array binding signal (z-score),[2],-0.083
same,glycan array binding signal (z-score),[3],-0.214
same,glycan array binding signal (z-score),[4],-0.295
same,glycan array binding signal (z-score),[5],-0.253
same,glycan array binding signal (z-score),[6],-0.29
Gz-CVNH (Gibberella zeae) (protein) MGSSHHHHHHSSGLVPRGSHMGNFHESSNNIWLEDGHILHAECGNGEGDYVESTLDLDYYIGNDDGSFSWGGENFSGSASNITLDIEGDDNIPVLRAELNPMDGDPVEANVNLSERIGNDCGTLIFLA,glycan array binding signal (z-score),[7],-0.133
same,glycan array binding signal (z-score),[8],-0.106
same,glycan array binding signal (z-score),[9],-0.109
same,glycan array binding signal (z-score),[10],-0.121
same,glycan array binding signal (z-score),[11],-0.14
same,glycan array binding signal (z-score),[12],-0.114
same,glycan array binding signal (z-score),[13],-0.135
same,glycan array binding signal (z-score),[14],-0.128
same,glycan array binding signal (z-score),[15],-0.096
same,glycan array binding signal (z-score),[16],-0.094
same,glycan array binding signal (z-score),[17],-0.114
same,glycan array binding signal (z-score),[18],-0.14
same,glycan array binding signal (z-score),[19],-0.166
same,glycan array binding signal (z-score),[20],0.005
same,glycan array binding signal (z-score),[21],-0.146
same,glycan array binding signal (z-score),[22],-0.132
same,glycan array binding signal (z-score),[23],-0.131
same,glycan array binding signal (z-score),[24],-0.129
same,glycan array binding signal (z-score),[25],-0.112
same,glycan array binding signal (z-score),[26],-0.14
same,glycan array binding signal (z-score),[27],-0.14
same,glycan array binding signal (z-score),[28],-0.117
same,glycan array binding signal (z-score),[29],3.53
same,glycan array binding signal (z-score),[30],7.75
same,glycan array binding signal (z-score),[31],1.63
same,glycan array binding signal (z-score),[32],12.7
same,glycan array binding signal (z-score),[33],2.82
same,glycan array binding signal (z-score),[34],5.4
same,glycan array binding signal (z-score),[35],9.9
same,glycan array binding signal (z-score),[36],8.33
same,glycan array binding signal (z-score),[37],1.34
same,glycan array binding signal (z-score),[38],-0.119
same,glycan array binding signal (z-score),[39],-0.074
same,glycan array binding signal (z-score),[40],-0.115
same,glycan array binding signal (z-score),[41],-0.09
same,glycan array binding signal (z-score),[42],-0.14
same,glycan array binding signal (z-score),[43],-0.156
same,glycan array binding signal (z-score),[5],-0.128
same,glycan array binding signal (z-score),[44],-0.142
same,glycan array binding signal (z-score),[45],-0.108
same,glycan array binding signal (z-score),[46],-0.134
same,glycan array binding signal (z-score),[47],-0.113

# — the supplement of paper PMC8728848
